Shown are actives, neighbours in structure and some others; about 3.3% of the full set was active somewhere.
LmPK inh: inhibitors of Leishmania mexicana pyruvate kinase | Q27686 | AID 1721 | Potency, µM (series often up to 57.5 µM), for inactives: at the top dose activity change, negative = inhibition, most hits filed as inhibitors | purified LmPK, Kinase-Glo ATP luminescence, 1 h | 290,000 tested, 0.37% active
Target sequence (Q27686 whole entry, looked up): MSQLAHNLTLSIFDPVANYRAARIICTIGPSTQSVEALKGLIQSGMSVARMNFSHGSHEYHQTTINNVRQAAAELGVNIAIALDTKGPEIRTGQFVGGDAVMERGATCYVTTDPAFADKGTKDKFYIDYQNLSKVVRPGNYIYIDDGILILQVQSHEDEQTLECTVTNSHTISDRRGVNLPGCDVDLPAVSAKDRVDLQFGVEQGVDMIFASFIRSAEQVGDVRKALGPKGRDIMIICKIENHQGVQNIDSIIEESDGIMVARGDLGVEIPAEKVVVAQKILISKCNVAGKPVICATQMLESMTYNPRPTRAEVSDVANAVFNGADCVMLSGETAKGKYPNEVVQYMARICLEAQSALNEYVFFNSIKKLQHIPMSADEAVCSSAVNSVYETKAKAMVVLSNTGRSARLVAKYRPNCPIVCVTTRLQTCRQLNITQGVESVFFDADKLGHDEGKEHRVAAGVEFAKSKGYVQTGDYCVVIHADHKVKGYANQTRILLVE
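Purified LmPK (0.1 nM) with 0.5 mM PEP and 0.1 mM ADP in imidazole buffer pH 7.2 with MgCl2/KCl, 1 h at room temperature. ATP formed was read by luciferase luminescence and normalized to no-enzyme and uninhibited controls.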
Sm TGR inh: inhibitors of Schistosoma mansoni thioredoxin glutathione reductase; Q962Y6; purified TGR, DTNB reduction, TNB absorbance 405 nm; Potency, µM (top dose mostly 114 µM), for inactives: top-dose activity change, negative = inhibition, usual class: inhibitors; 360,000 tested, 3% active; AID 485364; note: nearly all actives have a fitted effect of over 60% in size
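Kinetic colorimetric format: TGR-catalysed, NADPH-driven DTNB reduction monitored via TNB absorbance. Enzyme dispensed at 20 nM; compound exposure 15 min at room temperature before reaction start.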
Giardia FBPA inh: Giardia lamblia aldolase inhibition; A8B2U2; purified Giardia FBPA; Potency, µM (highest dose often 59.6 µM), for inactives: at the highest dose activity, negative = inhibition, usual class: inhibitors; 290,000 tested, 0.71% active; note: nearly all actives have a fitted effect of over 55% in size
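Giardia FBPA (40 nM reagent) was preincubated 10 min at RT with compound (up to 57.5 uM final), then substrate plus GAPDH/TPI/NAD/arsenate coupling system with diaphorase/resazurin was added; resorufin fluorescence (525/598 nm) was read after 20 min.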
Tb PYK inh: T. brucei pyruvate kinase inhibition; TbPYK enzyme, Kinase-Glo Plus ATP luminescence, 45 min; Potency, µM (titrated, usually from 76.8 µM), for the others: at the top dose activity, negative = inhibition, actives largely listed as inhibitors; 410,000 tested, 0.12% active; note: nearly all actives have a fitted effect of over 50% in size
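Screened from lowest to highest concentration, compounds were pinned into TbPYK/substrate mixtures, and ADP (130 uM final) was added. Plates sat at room temperature for 45 min prior to Kinase-Glo Plus detection by luminescence.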
RE007 growth inh: less growth of the S. pombe RE007 Vpr strain; S. pombe RE007 Vpr strain, BacTiter-Glo ATP luminescence, 24 h; Potency, µM (doses to about 92.2 µM), for the others: top-dose activity change, negative = less growth, usual class: inhibitors; 360,000 tested, 0.21% active; AID 651644; active = well fitted falling curve with a large enough effect; inconclusive = small, poorly fitted or top-dose-only effect; inactive = no such curve, though single readings can be large or run the other way; note: nearly all actives have a fitted effect of over 50% in size
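Fission yeast RE007 carrying one integrated HIV-1 vpr copy, seeded at OD 0.01 in PMG+AL medium with 23 nL pinned compound. Grown 24 h at 30 degrees; viability read by BacTiter-Glo luminescence after 5 min.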
Active calls of the source: *; ? = inconclusive; . = no result shown; [ ] = remark or other dose. Unless noted, calls come from the whole dose curve; as a rule, active = well fitted curve in the direction sought with a large enough effect; inconclusive = small, poorly fitted or top-dose-only effect, or another doubt; inactive = no such curve, though single readings can be large; an effect the other way counts as inactive or inconclusive. % is set by controls: 0 for no effect and ±100 for the full control effect; potency is the fitted concentration of half-maximal effect.

SMILES	LmPK inh	Sm TGR inh	Giardia FBPA inh	Tb PYK inh	RE007 growth inh
Cc1cc(/C(=N/O)C(C)(C)NO)ccc1Cl	-2%	-14%	-15%	-11%	-24%
CCc1ccc(NC(=S)Nn2cnnc2)cc1	-5%	8%	-25%	?	-17%
O=C(NC(=S)NCCc1ccccc1)c1ccccc1F	-8%	40µM*	.	-4%	-7%
COCCOC(=O)C1=C(C)NC2(O)c3ccccc3C(=O)C12O (stereo unspecified)	0%	1%	?	-9%	0%
CCCSc1ncc(Cl)c(C(=O)N(Cc2ccccc2)c2ccc(OC)cc2)n1	.	2%	.	-6%	.
Cc1occc1C(=O)N/N=C/c1cccs1	14µM*	6%	.	-17%	-20%
Cc1cccc(NC(=O)C2CCCN(C(=O)NC3CCCCC3)C2)c1C (stereo unspecified)	12%	13%[11.4 µM]	-1%	.	-2%[3.69 µM]
CCC(=O)Nc1cccc(NC(=S)NC(=O)c2cccs2)c1	-1%	25µM*	?	-5%	-5%
COc1ccc(CCn2c(-c3ccco3)nc3nc4ccccc4nc32)cc1	1%	50µM*	-13%	0%	-6%
CCOC(=O)C1CCN(CCC(=O)Nc2cc(C)ccc2C)CC1	13%	-22%	-9%	8%	-20%
Cc1ccnc(N2CCN(c3cc(C)c(C#N)c4nc5ccccc5n34)CC2)c1	.	.	.	0%	19%
CN=c1scc(-c2ccccc2F)n1/N=C/c1ccc(O)c(O)c1O	?	18µM*	7.9µM*	?	?
COc1cc(CC(=O)OCC(=O)NC2CCCCCC2)cc(OC)c1OC	.	.	.	-4%	2%
CCn1c(=O)c([N+](=O)[O-])c(NCCN(C)C)c2ccccc21	1%	11%	-12%	-13%	2%
CC(=O)Nc1ccc(C(=O)CSc2nnc(C)o2)cc1	-6%	0%	-2%	-2%	4%
O=C(Nc1ccc(F)cc1F)c1cc(-c2ccco2)nc2ccccc12	9%	11µM*	15%	?	-16%
O=C(NCc1cccnc1)c1ccc(-c2cc(Cl)ccc2Cl)o1	8%	40µM*	-2%	-14%	-16%
O=C1c2ccccc2N2C(=O)c3ccccc3C2N1O (stereo unspecified)	-1%	0%	-7%	-7%	-6%
NC(=O)N\N=C/C=C/C=C/c1ccc(F)cc1	4%	25µM*	-4%	-2%	5%
Oc1cc2c(cc1CN1CCN(c3ccc(F)cc3)CC1)OCO2	11%	2.5µM*	-6%	2%	-26%
COc1ccc(CCNS(=O)(=O)c2ccc(-n3cnnn3)cc2)cc1OC	-5%	-2%	-2%	-1%	24%
COc1cc(/C=C/C(=O)O)cc(S(=O)(=O)N(C)CCO)c1OC	15%	13%	6%	-8%	-13%
COc1cccc(-c2cc(C(F)(F)F)n3nc(N)nc3n2)c1	-5%	3%	0%	-7%	5%
COc1ccc2ccccc2c1CN(C)Cc1ccccc1	8%	-26%	?	9%	-10%
CC(C)OC(=O)CSc1nnc(-c2ccc([N+](=O)[O-])cc2)o1	-2%	.	-2%	1%	11%
SMILES	LmPK inh	Sm TGR inh	Giardia FBPA inh	Tb PYK inh	RE007 growth inh
COc1ccc(N2C(=O)C(Cl)=C(Nc3ccc(OC)cc3OC)C2=O)cc1	2%	28µM*	-3%	3%	12%
Cn1c(=O)c2c(nc(SCC(=O)Nc3ccc(F)cc3F)n2Cc2ccccc2)n(C)c1=O	.	-11%	.	-5%	.
O=C(OCc1nnc(-c2ccccc2)o1)c1ccc(Cl)cc1	6%	.	-2%	0%	-13%
CCc1cccc(Nc2c3c(nc4ncnn24)CCC3)c1	6%	-9%	-3%	-5%	2%
Cc1cccc(C)c1NC(=S)Nc1ccccc1C(=O)NCc1ccco1	0%	-1%	1%	-8%	-16%
COCCOC(=O)C1=C(C)NC(=O)NC1c1ccc(-c2ccc(F)cc2)o1 (stereo unspecified)	-2%	10µM*	3%	-5%	-5%
COc1cccc(C(=O)NNC2=C(C(=O)C(F)(F)F)CCC2)c1	-4%	4%	6%	-2%	5%
Cc1ccc2cc3c(NC(=O)c4ccco4)nn(C)c3nc2c1	0%	50µM*	-4%	1%	6%
O=C(CSc1nnc(-c2ccc(Br)o2)n1Cc1ccccc1)c1ccccc1F	-2%	35µM*	0%	-13%	-11%
c1ccc(-c2noc(-c3ccno3)n2)nc1	-9%	17%	-3%	0%	-10%
N/C(=N\OC(=O)c1ccc2c(c1)OCO2)c1cccnc1	25µM*	13%	1%	-23%	?
COc1cc(CNC(=O)C2CCCC2)cc(OC)c1OC	1%	3.2µM*	-5%	7%	-10%
CC(C)(C)C1CCC(C(=O)Nc2nccs2)CC1 (stereo unspecified)	3%	18%	11%	4%	-8%
Cc1cc(C(=O)CN2CCCC2)c(C)n1-c1ccc(F)cc1	5%	45µM*	-1%	-4%	-9%
CCOC(=O)/C(C#N)=C/c1cc2cc(C)c(C)cc2nc1Cl	4%	-29%	-9%	-1%	-4%
COc1c(/C=N/NC(=O)c2ccncc2)c(CCN(C)C(C)=O)cc2c1OCO2	2%	21%	-8%	-1%	2%
COc1ccc(/C=N/c2oc(C)c(C)c2C#N)c(OC)c1	-2%	50µM*	-23%	-8%	7%
CCN(CC)/C(Sc1ccccc1)=C(/C(Cl)=C(Cl)Cl)[N+](=O)[O-]	-1%	56µM*	-16%	2%	4%
CCOC(=O)Cc1csc(NC(=O)NC2(C(F)(F)F)Oc3ccccc3O2)n1	8%	14µM*	-7%	-5%	0%
O=C(Nc1ccc(Cl)cc1)[C@@H]1[C@@H]2C(=O)N(c3ccc(Cl)cc3)C(=O)[C@@H]2[C@H]2C=CC=NN21	0%	50µM*	-17%	?	-10%
Cc1ccc(N2C(=O)NC(=O)C3(Cc4ccccc4N4CCN(c5ccccc5)CC43)C2=O)cc1 (stereo unspecified)	17%	18µM*	-11%	-5%	23%
S=C(NCc1cccnc1)Nc1cccc(Cl)c1	6%	32µM*	1%	-12%	-5%
COC(=O)N1C(=O)[C@](CC(C)C)(c2ccccc2)N1C(=O)OC	0%	7.9µM*	10%	-5%	2%
